# Shown are actives, neighbours in structure and some others; about 1.2% of the full set was active somewhere.
# RGS8-Gao reg = RGS8-Galphao binding modulators, primary screen, biochemical, multiplexed bead flow cytometry; AID 1423, 2008; response (percent of control binding), % at 10 µM; Guanine nucleotide-binding protein G(o) subunit alpha (Homo sapiens), P09471; actives lie on both sides; hit rate 0.34% among 220,000; in the data active = response below about 60% or above about 140%; inactive = in between;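 note: Galphao activated as the GDP aluminium fluoride complex binding bead-coupled RGS8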
# Target sequence (P09471 whole entry, looked up): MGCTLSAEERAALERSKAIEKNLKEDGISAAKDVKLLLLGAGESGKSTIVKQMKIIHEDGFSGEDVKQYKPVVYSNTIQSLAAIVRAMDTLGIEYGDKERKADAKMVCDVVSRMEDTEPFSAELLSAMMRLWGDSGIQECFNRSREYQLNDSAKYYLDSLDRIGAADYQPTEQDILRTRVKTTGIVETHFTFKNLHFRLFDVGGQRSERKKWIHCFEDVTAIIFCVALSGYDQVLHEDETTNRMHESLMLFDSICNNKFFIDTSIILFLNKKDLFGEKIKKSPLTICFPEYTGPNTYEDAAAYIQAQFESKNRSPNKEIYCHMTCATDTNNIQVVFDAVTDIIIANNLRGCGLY
# Avidin fluor = green autofluorescence of compounds with avidin beads – biophysical, 488/530 nm, flow cytometry, artefact control, profiling panel; compound fluorescence 488/530 nm; active compounds read high; fluorescence (KMESF) at 10 µM; hit rate 0.38% among 220,000; in the data active = fluorescence above about 47
# RGS16-Gao = modulators of RGS16 binding to Galphao, primary screen, biochemical, human proteins, multiplexed bead flow cytometry; Regulator of G-protein signaling 16 (Homo sapiens) + Guanine nucleotide-binding protein …; AID 1441, 2008; bead-based flow cytometry RGS16-Galphao binding, fluorescence; actives lie on both sides; hit rate 0.38% among 220,000; binding response (% of control), % at 10 µM;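 note: Galphao activated by GDP with aluminum fluoride before binding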
# GSH bead fluor = compound fluorescence on glutathione beads, profiling panel, artefact control, biophysical, 488/530 nm, flow cytometry; GSH beads flow cytometry, compound fluorescence 488/530 nm; active compounds read high; AID 1776, 2009; fluorescence (KMESF) at 10 µM; hit rate 0.25% among 190,000; in the data active = fluorescence above about 89;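 note: glutathione beads carrying GST-tagged Bcl family fusion proteins plus one bare bead set; values are compound well signal with DMSO vehicle wells as background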
# RGS7-Gao reg = RGS7-Galphao binding modulators, primary screen, biochemical, multiplexed bead flow cytometry; Guanine nucleotide-binding protein G(o) subunit alpha (Homo sapiens), P09471; actives lie on both sides; binding response (% of control), % at 10 µM; hit rate 0.35% among 220,000; in the data active = binding response below about 49% or above about 150%; inconclusive = no clear call, values can overlap the other calls; inactive = in between;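 note: fluorescent Galphao held in activated GDP-AlF4 state binding bead-coupled RGS7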
# RGS4-Gao reg = modulators of RGS4 binding to Galphao, primary screen, biochemical, multiplexed bead flow cytometry | Guanine nucleotide-binding protein G(o) subunit alpha (Homo sapiens), P09471 | actives lie on both sides | binding response (% of control), % at 10 µM | hit rate 0.33% among 220,000; in the data active = binding response below about 49% or above about 150%; inactive = in between;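 note: fluorescent Galphao activated with aluminum fluoride binding bead-coupled RGS4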
# RGS4-Gao HTS = modulators of RGS–Galpha-o binding, primary screen, biochemical, multiplexed beads, flow cytometry, RGS4/7/8/16/19. shares compounds with RGS16-Gao. hit rate 99% among 1,600. multiplexed bead flow cytometry. RGS4–Galpha-o binding response, % at 10 µM;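 note: fluorescently labeled Galpha-o bound to GDP with aluminium fluoride binding biotinylated RGS beads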
# Biotin-avidin = disruption of biotin probe capture by avidin, counter-screen for RGS protein interaction modulators, biochemical, flow cytometry, bead-based; shares compounds with RGS16-Gao; streptavidin beads, fluorescein-biotin binding; inhibition, % at 10 µM; 1,700 tested, under 10 active;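 active = inhibition above 50%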;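 note: median green fluorescence of gated singlet beads compared with DMSO control wells; 0% = DMSO wells and 100% = complete loss of bead fluorescence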
# RGS8-Gao confirm = RGS8-Galphao binding modulators, confirmation, biochemical, multiplexed bead flow cytometry, single concentration. shares compounds with RGS16-Gao. bead-based flow cytometry RGS8-Galphao binding, fluorescence; actives lie on both sides. binding response (% of control), % at 10 µM. hit rate 3% among 1,700; in the data active = binding response below about 72% or above about 130%; inactive = in between;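 note: Galphao activated as GDP AlF4 complex before binding bead RGS8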
# RGS7-Gao confirm = RGS7-Galphao binding modulators, confirmation, biochemical, multiplexed bead flow cytometry, single concentration; shares compounds with RGS16-Gao; bead-based flow cytometry RGS7-Galphao binding; actives lie on both sides; response (percent of control binding), % at 10 µM; hit rate 7.8% among 1,700; AID 1837, 2009; in the data active = response below about 75% or above about 130%; inactive = in between;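 note: fluorescent Galphao activated with GDP and aluminum fluoride binding bead-coupled RGS7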
# RGS16-Gao single = modulators of RGS16-Galphao protein binding, confirmation, biochemical, single concentration, multiplexed bead flow cytometry; shares compounds with RGS16-Gao; bead-based flow cytometry; actives lie on both sides; response (% of control binding), % at 10 µM; hit rate 4% among 1,700; AID 1838, 2009; in the data active = response below about 74% or above about 130%; inactive = in between;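 note: Galphao activated as the GDP aluminium fluoride complex binding bead-coupled RGS16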
# RGS4-Gao single = modulators of RGS4-Galphao protein binding, confirmation, biochemical, single concentration, multiplexed bead flow cytometry; shares compounds with RGS16-Gao; actives lie on both sides; hit rate 4% among 1,700; AID 1840, 2009; binding response (% of control), % at 10 µM; in the data active = binding response below about 74% or above about 130%; inactive = in between
# RGS19-Gao single = regulators of RGS19-Galphao binding, confirmation, biochemical, single point, multiplexed bead flow cytometry | bead-based flow cytometry RGS19-Galphao binding; actives lie on both sides | response (percent of control binding), % at 10 µM | shares compounds with RGS16-Gao | hit rate 5% among 1,700; in the data active = response below about 50% or above about 160%; inactive = in between;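 note: 100% = no compound control and 0% = blank background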
# The depositor's hits bear a star; ? = inconclusive; / = no result shown; [ ] = remark or other dose. Unless noted, the rule behind the calls is not given here.
SMILES,RGS8-Gao reg,Avidin fluor,RGS16-Gao,GSH bead fluor,RGS7-Gao reg,RGS4-Gao reg,RGS4-Gao HTS,Biotin-avidin,RGS8-Gao confirm,RGS7-Gao confirm,RGS16-Gao single,RGS4-Gao single,RGS19-Gao single
COc1ccc(N2CCN(c3nc4ccccc4n3CC(=O)c3ccccc3)CC2)cc1,98.5,76*,103.3,35,165.4*[activator],107.8,107.8*,0.4,105.0,103.5,107.5,103.5,108.9
CCN1CCCC1CNCc1cccc(OC)c1OCc1ccc(F)cc1 (stereo not drawn),77.2,2,19.9*,10,95.5,90.6,90.6*,1.0,104.3,99.5,103.7,103.8,100.1
COc1ccc(C(=O)NC(=O)Nc2ncccc2C)cc1,69.9,2,2.9*,48,73.7,77.2,77.2*,-1.1,102.0,106.8,103.6,102.9,100.0
Cc1ccnc2nc(C(=O)OCC(=O)c3c[nH]c4ccccc34)nn12,101.5,6,99.5,/,?,101.6,/,/,/,/,/,/,/
CC(C)CCN1CC(C(=O)NCCC2=CCCCC2)CC1=O (stereo not drawn),104.1,6,102.8,14,99.4,101.4,/,/,/,/,/,/,/
c1ccc(-c2csc3ncnc(NCc4ccccn4)c23)cc1,127.8,6,147.1,/,?,153.1*[activator],/,-0.9,102.0,101.5,99.6,102.7,91.0
COc1ccc(-c2noc(=O)n2CC(=O)N2CCC(Cc3ccccc3)CC2)cc1,97.8,11,102.0,11,97.3,93.1,/,/,/,/,/,/,/
CCn1c(=O)n(CC(=O)NC2CCCC(C)C2C)c(=O)c2ccccc21 (stereo not drawn),115,99*,178,38,198*[activator],119,119*,/,/,/,/,/,/
CC(C)CCN1CCN(Cc2nc3c(s2)CCCC3)CC1CCO (stereo not drawn),37.5*,2,30.0,13,27.4*,40.3*,/,-0.7,114.8,110.0,117.0,103.2,104.5
COc1ccc2c(c1)c1nc(SCC(C)C)n(CCO)c(=O)c1n2C,48.5*,3,58.8,21,42.5*,40.9*,/,0.0,97.3,93.1,98.4,97.0,103.4
COC(=O)c1ccccc1OCCCCN1CC(C)OC(C)C1 (stereo not drawn),99.2,173*,102.1,9,254.2*[activator],113.0,113.0*,2.4,91.9,58.8*,83.1,69.5*,45.8*
